# This is a sample that favours compounds with a hit; in the whole collection about 2.9% have one here.
# Calb biofilm kill: kills Candida albicans biofilms; C. albicans biofilm + clotrimazole, Alamar Blue; hit rate 0.14% among 85,000; inhibition, % at 6 µM;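 active means inhibition above 20%; inactive means inhibition below 20%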;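 further: preformed 24 hr biofilms exposed to compound for 48 hr; 0% = biofilm without compound and 100% = blank killed by clotrimazole plus chlorhexidine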
# cytoskel mod: modifiers of cytoskeleton assembly; HUVEC TNFa F-actin phalloidin imaging, high content; hit rate 0.18% among 91,000; inhibition, % at 2 µM; AID 836;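 active means inhibition above the batch mean plus 3 SD and confirmed as a hit by visual image inspection, cut at about 30% in these data, passing the limit was not always enough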
# ERa SRC1 inh: blocks coactivator binding to human estrogen receptor alpha. P03372. TR-FRET ER-alpha LBD / SRC-1 peptide, estradiol-bound. inhibition, % at 25.6 µM. hit rate 1.7% among 86,000. AID 629; in the data active means inhibition above about 50%;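 further: 0% = receptor plus peptide control and 100% = peptide only without receptor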
# E-sel TNF inh: TNF alpha driven E-selectin expression inhibition; HUVEC TNFa-induced E-selectin immunofluorescence, high content; inhibition, % at 2 µM; hit rate 0.71% among 120,000; AID 1246;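 active means inhibition above the batch mean plus 3 SD, and confirmed as a hit on visual image review, cut at about 43% in these data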;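 further: 0% = TNF-stimulated DMSO wells and 100% = unstimulated control wells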
# ERa SRC1 pot: ER-alpha (human) coactivator binding potentiation; P03372; TR-FRET ERalpha-LBD/SRC-Cy5 coactivator binding, 2 h; 100 = basal binding, no effect; coactivator binding (% of control), % at 25.6 µM; hit rate 1.3% among 86,000; AID 639; in the data active means activity above about 200%;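 further: binding measured in presence of low estradiol as agonist stimulus; 0% = peptide alone without receptor and 100% = receptor with peptide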
# ERb SRC1 inh: ER-beta (human) coactivator binding inhibition. TR-FRET ER-beta LBD / SRC1-Cy5 peptide binding; receptor agonist-loaded with 1 µM estradiol. inhibition, % at 25.6 µM. hit rate 1.3% among 86,000;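 active means compounds whose percent inhibition of the receptor-coactivator binding signal exceeds about 50% in the single-dose screen, limit read from the data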;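 further: 0% = receptor plus peptide wells without compound and 100% = peptide-only wells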
# Target sequence (Q92731 whole entry, looked up, the tested form may be a part): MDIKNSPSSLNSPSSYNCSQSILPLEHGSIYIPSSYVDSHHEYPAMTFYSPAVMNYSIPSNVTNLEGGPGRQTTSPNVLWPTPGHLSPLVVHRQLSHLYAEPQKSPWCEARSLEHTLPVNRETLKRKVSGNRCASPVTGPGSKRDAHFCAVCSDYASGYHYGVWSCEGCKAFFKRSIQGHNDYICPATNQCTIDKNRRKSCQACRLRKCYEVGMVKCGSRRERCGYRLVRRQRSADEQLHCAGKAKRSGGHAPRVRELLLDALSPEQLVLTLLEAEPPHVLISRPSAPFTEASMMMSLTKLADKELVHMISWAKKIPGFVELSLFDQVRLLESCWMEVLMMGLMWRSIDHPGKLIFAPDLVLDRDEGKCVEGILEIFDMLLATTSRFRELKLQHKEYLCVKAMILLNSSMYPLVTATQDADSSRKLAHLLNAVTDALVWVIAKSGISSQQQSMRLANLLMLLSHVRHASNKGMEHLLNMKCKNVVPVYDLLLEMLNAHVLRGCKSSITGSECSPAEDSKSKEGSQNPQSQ
# * hit, by the source's call; nt = not tested or not shown; [ ] = dose if it differs, or a comment.
SMILES,Calb biofilm kill,cytoskel mod,ERa SRC1 inh,E-sel TNF inh,ERa SRC1 pot,ERb SRC1 inh
COc1ccc(Nc2nc(C)cc(C)c2C#N)cc1OC,-6,-2,-12,59*,115,2
COCC(C)NC(=O)c1cccc(Cl)c1 (stereo not given),15,-12,5,-25,109,2
O=C(Cn1ncc(Cl)c(Cl)c1=O)N1CCc2ccccc21,nt,nt,nt,100*,nt,nt
N#Cc1cc2c(nc1SCC(=O)Nc1sc3c(c1C#N)CCC3)CCC2,1,11,-4,nt,113,13
c1csc(-c2nn3c(C4COc5ccccc5O4)nnc3s2)c1 (stereo not given),2,10,-21,-37,70,-26
O=C(OCn1ncc(Cl)c(Cl)c1=O)c1cccc(C(F)(F)F)c1,nt,-14,nt,71*,nt,nt
COC(=O)c1ccc(NC(=O)Cn2nnc(-c3cccs3)n2)cc1,nt,nt,nt,8,nt,nt
CCc1ccc2nc(NC(=O)CSCc3c(C)noc3C)sc2c1,2,2,6,1,83,91*[fluorescence artefact?]
CCOC(=O)c1c(/N=C/N(C)C)sc(/C=N/Nc2ccccc2)c1-c1ccc(Cl)cc1,nt,nt,nt,-33,nt,nt
COc1ccc2oc(=O)c(-c3csc(Nc4ccc(O)cc4)n3)cc2c1,nt,nt,nt,16,nt,nt
COC(=O)c1ccc(NC(=O)CCN2CCN(Cc3ccccc3)CC2)cc1,-3,-12,-2,6,102,-8
CCC(CC)C(=O)c1c[nH]c(C(=O)NCCCN2CCOCC2)c1,nt,14,nt,86*,nt,nt
CCCCOC(=O)CSc1nc(N)c(C#N)c(-c2ccc(OC)cc2)c1C#N,4,16,61*[fluorescence artefact?],nt,240*[fluorescence artefact?],41
Cc1ccc(-c2cc(C(=O)NCc3ccccn3)no2)cc1,8,77*,-33,16,101,-13
O=C(CCc1ccccc1)Nc1ncc2c(n1)CCCC2=O,1,-7,-2,72*,102,0
CC(NC(=O)NC12CC3CC(CC(C3)C1)C2)C1CCCO1 (stereo not given),8,2,1,-33,108,0
CCc1ccc(C(=O)Cn2ncc(Cl)c(Cl)c2=O)cc1,7,-8,3,0,58,52*
COC(=O)c1sccc1NC(=O)Cn1nnc(-c2ccc(C)cc2)n1,-1,11,14,-3,212*,3
COC(=O)c1ccc(COc2ccc(/C=N/O)cc2)o1,nt,nt,nt,-1,nt,nt
COc1cc(OC)c(NC(=O)c2ccco2)cc1Cl,6,-30,-9,100*,115,0
NC(=O)C1CCCN(C(=S)Nc2cccc3ccccc23)C1 (stereo not given),nt,nt,nt,70*,nt,nt
Cc1ccc(Cl)c(OC(=O)c2nn(C(C)C)c(=O)c3ccccc23)c1,nt,nt,nt,-3,nt,nt
C=CCn1c(=O)c(C#N)cc2c(=O)n3ccccc3nc21,11,-1,55*,nt,41,57*
CCOc1ccccc1NC(=O)Cn1nnc(-c2ccc(OCC)c(OCC)c2)n1,7,9,53*[fluorescence artefact?],59,107,27
N=c1c2cn[nH]c2nc(SCC(=O)c2ccc(Br)cc2)n1-c1ccc(Br)cc1,nt,nt,nt,3,nt,nt
SMILES,Calb biofilm kill,cytoskel mod,ERa SRC1 inh,E-sel TNF inh,ERa SRC1 pot,ERb SRC1 inh
CCN(CC)CC(=O)Nc1c(C)cc(C)cc1C,3,nt,nt,nt,nt,nt
N#C/C(=C(/O)COC(=O)CCCNC(=O)c1ccc(Cl)cc1)c1nc2ccccc2[nH]1,5,-4,52*[fluorescence artefact?],-3,66,40
O=C1NC(c2ccc(Br)cc2)Nc2sc3c(c21)CCC3 (stereo not given),5,22,51*,6,26,64*
CCCCCn1c(N2CCOCC2)nc2c1c(=O)n(CC(N)=O)c(=O)n2C,-15,21,-16,-5,140,-3
Cc1ccccc1NC(=O)C(C#N)Cc1cccnc1 (stereo not given),6,18,1,24,124,6
CCCn1c(CN2CCN(c3cccc(Cl)c3)CC2)nc2c1c(=O)n(C)c(=O)n2C,11,-10,3,62*,90,-1
O=C(c1ccc(NC2=NC3CS(=O)(=O)CC3S2)cc1)N1CCN(Cc2ccccc2)CC1 (stereo not given),5,-7,93*[fluorescence artefact?],9,103,-5
CN(C)C(=O)COc1ccc(Oc2ccccc2)cc1,nt,nt,nt,-24,nt,nt
Cc1cc(C)c2c(=O)[nH]c(SCC(=O)c3ccc(C(C)C)cc3)nc2n1,-1,-6,12,14,558*[fluorescence artefact?],12
c1ccc(-c2nc3cc(Oc4ccc5oc(-c6ccccn6)nc5c4)ccc3o2)nc1,10,nt,31,nt,72,20
O=[N+]([O-])/C=C\c1ccc(N2CCCC2)c(F)c1,nt,nt,nt,20,nt,nt
CC1Cc2ccccc2N1C(=O)CSc1nnc(-c2ccc(S(=O)(=O)N3CCCC3)cc2)o1 (stereo not given),7,-12,7,-10,374*,13
Cc1ccc(-c2cc(-c3ccc(C)o3)nc(N)c2C#N)cc1,0,3,10,-37,75,10
O=C1CN(C(=O)COC(=O)C23CC4CC(CC(O)(C4)C2)C3)c2ccccc2N1,9,10,0,-15,103,5
COc1ccc(-c2nnc(SCC(=O)NCc3ccco3)o2)cc1,8,38,22,-20,69,20
Cc1nc(SCC(=O)O)c2oc3ccccc3c2n1,2,2,-1,-15,107,-1
O=[N+]([O-])c1ccccc1Sc1nccn1Cc1ccccc1,nt,nt,nt,-2,nt,nt
CC(C)CCC1CC(CSC(=N)N)OC1=O (stereo not given),3,4,-14,-8,98,-17
CCOC(=O)c1oc2ccccc2c1NC(=O)c1cccc(OC)c1,3,29,-11,4,118,-10
C#CCNc1nc(C)nc2c1nnn2Cc1ccccc1F,6,-2,-5,-29,122,-2
CCCCS(=O)Cc1ccccc1 (stereo not given),2,-7,5,16,108,-3
CN1CC2(C)CN(C(c3ccccc3)c3ccccc3)CC(C)(C1)C2O (stereo not given),9,nt,44,nt,84,57*
O=C(CSc1nnc(CNC(=O)c2c(F)cccc2Cl)o1)Nc1ccc2c(c1)OCCO2,-6,-10,-2,8,101,1
OC(COc1ccc2c(c1)OCO2)CN1CCc2ccccc2C1 (stereo not given),11,33,-2,20,110,-3
COc1ccc(-c2cc(C#N)nc(N3CCNCC3)n2)cc1,5,21,33,-4,305*[fluorescence artefact?],36
O=C(Nc1ccc2ncccc2c1)c1cc(Cl)ccc1Cl,nt,nt,nt,-17,nt,nt
Cc1nc2scc(-c3ccccc3)c2c(=O)n1N=C1C=CC(=O)C=C1,nt,nt,nt,88*,nt,nt
CCOC(=O)c1[nH]c(C)c(C(=O)OCCOc2cccc(C)c2)c1C,nt,nt,nt,-31,nt,nt
O=C(CN1CCN(c2ncccn2)CC1)N1CCN(C(c2ccccc2)c2ccccc2)CC1,-6,-11,-2,6,101,-8
CC(CCc1ccccc1)NC(=O)N1CCOCC1 (stereo not given),nt,nt,nt,-20,nt,nt

# From PubChem
